The structures appear in SMILES notation. Active and inactive are the calls of the source. Rule for the calls: active = hit-call score of the fitted dose curve at least 0.9, where 1 is the maximum; inactive = score below 0.9.

Outcome and AC50 data for seven compounds are collected here from PubChem BioAssay (EPA / NIEHS).

Assay [1] in a line: ATG_E_Box_CIS: Attagene CIS-FACTORIAL HepG2 Assay for human Enhancer Box (E-box) (AID 2282936). The following applies: HepG2 E-box cis-reporter transcription, actives raise or lower the signal. The procedure, abridged: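 Multiplexed CIS reporter system in transiently transfected HepG2 cells measures native transcription factor activity. Reporter RNA after 24 h exposure is profiled by RT-PCR-capillary electrophoresis.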

A short description of assay [2]: ATG_M_61_CIS: Attagene CIS-FACTORIAL HepG2 Assay for M61 Transcription Factor (Internal Marker) (AID 2282937). To be noted: HepG2 Attagene CIS-FACTORIAL M61 internal marker reporter; actives raise or lower the signal. The procedure, abridged: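 Readout: fluorescent reporter mRNA fragments resolved by capillary electrophoresis after RT-PCR. Transiently transfected human HepG2 cells carried MRTU constructs reporting endogenous TF activity; 24 h chemical exposure; gain or loss of signal fitted relative to DMSO.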

Assay [3] can be described thus: ATG_EGR_CIS: Attagene CIS-FACTORIAL HepG2 Assay for human Early Growth Response 1 (EGR1) (AID 2282938). To be noted: HepG2 Attagene CIS-FACTORIAL EGR reporter mRNA; actives raise or lower the signal. The method, boiled down: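 Read-out: fluorescent reporter-mRNA fragments resolved by capillary electrophoresis after RT-PCR, 24 h post-dose in transiently transfected HepG2. Endogenous transcription-factor activity reported via cis-element-regulated reporter units; gain or loss fitted relative to DMSO.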

A short description of assay [4]: ATG_ERE_CIS: Attagene CIS-FACTORIAL HepG2 Assay for Estrogen Response Element (ERE) (AID 2282940). To be noted: HepG2 ERE cis-reporter, Attagene RNA transcript; actives raise or lower the signal. The procedure, abridged: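 Human liver cells (HepG2) bearing transiently transfected, promoter-regulated reporter units were exposed 24 h. Reporter mRNA induction was detected by capillary electrophoresis of labelled RT-PCR products and fitted bidirectionally to DMSO.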

A short description of assay [5]: ATG_Ets_CIS: Attagene CIS-FACTORIAL HepG2 Assay for human Erythroblast Transformation Specific (ETS) (AID 2282941). To be noted: HepG2 ETS cis-reporter transcription, actives raise or lower the signal. The method, boiled down:
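HepG2 cells transfected with multiple cis-regulated reporter units measuring endogenous ETS-driven transcription, 24 h after dosing. Reporter mRNA quantified by RT-PCR with capillary electrophoresis; bidirectional fit relative to DMSO.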

Assay [6] addresses Hepatocyte nuclear factor 3-beta (Homo sapiens) (UniProt Q9Y261). Put plainly: ATG_FoxA2_CIS: Attagene CIS-FACTORIAL HepG2 Assay for human Forkhead box A2 (FOXA2) (AID 2282942). The following applies: HepG2 cis-reporter transcription factor activity, 24 h; actives raise or lower the signal. The method, boiled down:
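Readout: fluorescent reporter transcripts resolved by capillary electrophoresis after RT-PCR. Transiently transfected HepG2, 24 h compound exposure, endogenous TF activity at cis promoter elements. Gain or loss of signal fitted relative to DMSO.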

Assay [7] in a line: ATG_FoxO_CIS: Attagene CIS-FACTORIAL HepG2 Assay for human Forkhead box O (FoxO) (AID 2282943). To be noted: HepG2 Attagene cis-reporter, FoxO element, mRNA; actives raise or lower the signal. The procedure, abridged:
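HepG2 cells transiently transfected with cis-promoter-driven multiple reporter transcription units; 24 h after chemical dosing, reporter mRNA quantified by RT-PCR, fluorescent primer extension, HpaI digestion and capillary electrophoresis. Bidirectional fitting versus DMSO baseline.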

Assay [8] in a line: ATG_GATA_CIS: Attagene CIS-FACTORIAL HepG2 Assay for human GATA Binding Protein (AID 2282944). To be noted: HepG2 GATA cis-element reporter, Attagene multiplex mRNA; actives raise or lower the signal. The procedure, abridged:
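Transfected cis-reporter HepG2 cells were treated with chemicals for 24 hours. Total RNA was then converted to cDNA, amplified with reporter-specific primers and analysed by fluorescent capillary electrophoresis, using DMSO-treated wells as baseline.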

Assay [9] in a line: ATG_GLI_CIS: Attagene CIS-FACTORIAL HepG2 Assay for human Zinc Finger Protein GLI1 (AID 2282945). To be noted: HepG2, Attagene cis-factorial reporter mRNA, GLI element; actives raise or lower the signal. The procedure, abridged:
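HepG2 cells transiently transfected with cis-promoter multiplexed reporter units report endogenous transcription factor activity. After 24 h chemical exposure, reporter mRNA was quantified by RT-PCR, 6-FAM labelling, HpaI digestion and capillary electrophoresis, with bidirectional fitting against DMSO.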

A short description of assay [10]: ATG_GRE_CIS: Attagene CIS-FACTORIAL HepG2 Assay for human Glucocorticoid Response Elements (GRE) (AID 2282947). The following applies: HepG2 GRE cis-reporter, Attagene multiplex mRNA; actives raise or lower the signal. The method, boiled down: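 Following 24 h chemical exposure of transiently transfected HepG2 cells, total RNA was reverse-transcribed and reporter cDNA amplified, fluorescently labelled and sized by capillary electrophoresis. Signal gain or loss was fitted relative to DMSO vehicle.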

A short description of assay [11]: ATG_ISRE_CIS: Attagene CIS-FACTORIAL HepG2 Assay for human Interferon Regulatory Factor 1 (IRF1) binding to an Interferon-Stimulated Response Element (ISRE) (AID 2282948). The following applies: HepG2 ISRE cis-reporter (Attagene), mRNA transcription readout; actives raise or lower the signal. The procedure, abridged:
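Transiently transfected HepG2 cells carrying cis-element reporter units, dosed 24 hours. Reporter mRNA quantified by RT-PCR, fluorescent primer extension, HpaI digestion and capillary electrophoresis. Bidirectional fitting relative to DMSO.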

The nature of assay [12]: ATG_M_32_CIS: Attagene CIS-FACTORIAL HepG2 Assay for M32 Transcription Factor (Internal Marker) (AID 2282949).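 Note: background control marker of the multiplexed CIS panel rather than a real target.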 To be noted: HepG2 Attagene cis-factorial M32 reporter, mRNA; actives raise or lower the signal. The procedure, abridged: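 HepG2 cells transiently transfected with multiplexed cis-regulated reporter units, dosed 24 h. Reporter mRNA quantified by RT-PCR, 6-FAM labelling, HpaI digestion and capillary electrophoresis; bidirectional fit vs DMSO.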

In assay [13] the target is Hepatocyte nuclear factor 6 (Homo sapiens) (UniProt Q9UBC0). Nature of the assay: ATG_HNF6_CIS: Attagene CIS-FACTORIAL HepG2 Assay for human Hepatocyte Nuclear Factor 6 (HNF6) (AID 2282952). The following applies: HepG2 Attagene cis-factorial HNF6 reporter transcription; actives raise or lower the signal. The procedure, abridged:
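HepG2, transient MRTU transfection (cis promoters); 24 h chemical exposure; total RNA → oligo(dT) RT → PCR → 6-FAM labelling → HpaI cut → CE; bidirectional fit vs DMSO.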

Assay [14] in a line: ATG_MRE_CIS: Attagene CIS-FACTORIAL HepG2 Assay for human Metal Responsive Element (MRE) (AID 2282954). The following applies: HepG2 MRE cis-reporter transcription, Attagene multiplex; actives raise or lower the signal. The procedure, abridged:
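Step one: transfect HepG2 with cis-regulated reporter units. Step two: dose 24 h. Step three: isolate RNA, RT-PCR, 6-FAM label, HpaI digest, capillary electrophoresis. Fit bidirectionally to DMSO.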

Assay [15] is described as follows: ATG_PBREM_CIS: Attagene CIS-FACTORIAL HepG2 Assay for human Phenobarbital-responsive Enhancer Module (PBREM) (AID 2282955). The following applies: HepG2 PBREM cis-reporter, Attagene multiplexed transcription; actives raise or lower the signal. The method, boiled down: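 Reporter mRNA read by RT-PCR, 6-FAM primer extension, HpaI digestion and capillary electrophoresis. Transfected HepG2 cells, 24 h compound exposure. Gain or loss of signal fitted bidirectionally relative to DMSO baseline.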

In assay [16] the target is Bile acid receptor (Homo sapiens) (UniProt Q96RI1). Nature of the assay: ATG_IR1_CIS: Attagene CIS-FACTORIAL HepG2 Assay for human Nuclear Receptor Subfamily 1 Group H Member 4 (NR1H4), IR1 submotif (AID 2282946). The following applies: IR1 reporter transcription, actives raise or lower the signal. The procedure, abridged:
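Transient MRTU transfection, HepG2; 24 h dosing; RNA → RT-PCR → 6-FAM primer extension → HpaI digest → capillary electrophoresis fluorescence. Gain/loss of signal fitted relative to DMSO.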

Assay [17] can be described thus: ATG_M_06_CIS: Attagene CIS-FACTORIAL HepG2 Assay for M06 Transcription Factor (Internal Marker) (AID 2282950). To be noted: HepG2 Attagene CIS-FACTORIAL M06 internal marker reporter; actives raise or lower the signal. The method, boiled down:
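Cells (HepG2, transiently carrying cis-driven reporter units) receive chemical for 24 h before RNA isolation. Reporter cDNA is PCR-amplified, FAM-labelled by primer extension, HpaI-digested and sized on a capillary analyser.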

Assay [18] deals with Hypoxia-inducible factor 1-alpha (Homo sapiens) (UniProt Q16665). Nature of the assay: ATG_HIF1a_CIS: Attagene CIS-FACTORIAL HepG2 Assay for human Hypoxia Inducible Factor 1 (HIF1A) (AID 2282951). To be noted: HepG2 Attagene cis-factorial HIF1a reporter transcription; actives raise or lower the signal. The method, boiled down:
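RT-PCR/capillary electrophoresis fluorescence readout of reporter transcripts from endogenous-TF-driven cis elements in transfected HepG2 cells, 24 h exposure; activity fitted in both directions against DMSO controls.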

In assay [19] the target is Heat shock factor protein 1 (Homo sapiens) (UniProt Q00613). Nature of the assay: ATG_HSE_CIS: Attagene CIS-FACTORIAL HepG2 Assay for human Heat Shock Transcription Factor 1 (HSE) (AID 2282953). To be noted: HepG2 HSE cis-reporter, Attagene RNA transcription; actives raise or lower the signal. The procedure, abridged: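 Liver-derived HepG2 cells carry transiently introduced multiple reporter units governed by cis promoters. Reporter RNA measured 24 h post-dose through reverse transcription, PCR amplification, fluorescent labelling and capillary electrophoresis, normalised to DMSO.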
Sequence of Heat shock factor protein 1 (Homo sapiens) (Q00613 whole entry, looked up): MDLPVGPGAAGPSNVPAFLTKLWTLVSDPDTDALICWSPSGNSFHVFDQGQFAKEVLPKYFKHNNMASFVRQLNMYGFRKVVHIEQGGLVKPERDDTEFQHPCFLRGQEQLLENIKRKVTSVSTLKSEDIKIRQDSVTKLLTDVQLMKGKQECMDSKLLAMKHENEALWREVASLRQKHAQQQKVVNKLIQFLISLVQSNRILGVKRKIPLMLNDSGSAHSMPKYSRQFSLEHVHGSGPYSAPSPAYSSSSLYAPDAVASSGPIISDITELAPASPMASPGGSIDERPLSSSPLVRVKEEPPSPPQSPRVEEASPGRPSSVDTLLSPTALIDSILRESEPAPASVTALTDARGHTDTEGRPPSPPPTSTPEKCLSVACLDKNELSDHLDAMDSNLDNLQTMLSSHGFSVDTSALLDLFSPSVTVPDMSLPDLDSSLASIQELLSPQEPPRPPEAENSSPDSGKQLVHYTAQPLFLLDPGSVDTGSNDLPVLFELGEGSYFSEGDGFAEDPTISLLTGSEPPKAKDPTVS

Sequence of Bile acid receptor (Homo sapiens) (Q96RI1 whole entry, looked up): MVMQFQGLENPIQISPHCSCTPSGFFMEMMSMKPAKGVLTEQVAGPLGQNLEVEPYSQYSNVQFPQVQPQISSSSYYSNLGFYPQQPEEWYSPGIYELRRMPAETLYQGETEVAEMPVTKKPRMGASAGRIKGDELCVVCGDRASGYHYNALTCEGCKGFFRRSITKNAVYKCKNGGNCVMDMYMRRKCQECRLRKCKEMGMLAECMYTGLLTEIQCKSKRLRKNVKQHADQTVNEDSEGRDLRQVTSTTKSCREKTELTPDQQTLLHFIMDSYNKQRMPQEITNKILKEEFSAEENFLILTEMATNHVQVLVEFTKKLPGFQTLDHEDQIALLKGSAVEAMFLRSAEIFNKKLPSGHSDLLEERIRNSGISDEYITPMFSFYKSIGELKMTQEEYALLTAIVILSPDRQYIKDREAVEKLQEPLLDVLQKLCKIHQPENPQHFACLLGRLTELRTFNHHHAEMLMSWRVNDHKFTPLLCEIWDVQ
Sequence of Hepatocyte nuclear factor 6 (Homo sapiens) (Q9UBC0 whole entry, looked up): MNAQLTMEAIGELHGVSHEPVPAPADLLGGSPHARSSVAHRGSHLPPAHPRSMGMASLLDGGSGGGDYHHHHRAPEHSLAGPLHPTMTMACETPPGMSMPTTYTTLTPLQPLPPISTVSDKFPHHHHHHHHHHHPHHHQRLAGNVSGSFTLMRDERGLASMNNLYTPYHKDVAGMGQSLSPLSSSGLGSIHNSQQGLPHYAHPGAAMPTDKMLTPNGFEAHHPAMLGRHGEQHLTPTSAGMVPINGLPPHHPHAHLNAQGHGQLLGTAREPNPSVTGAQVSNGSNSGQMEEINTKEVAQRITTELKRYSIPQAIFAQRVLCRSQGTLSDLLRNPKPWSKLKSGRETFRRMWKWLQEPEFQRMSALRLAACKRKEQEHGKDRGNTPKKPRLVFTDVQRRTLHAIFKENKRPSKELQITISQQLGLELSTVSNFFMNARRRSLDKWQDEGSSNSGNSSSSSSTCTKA
Sequence of Hepatocyte nuclear factor 3-beta (Homo sapiens) (Q9Y261 whole entry, looked up): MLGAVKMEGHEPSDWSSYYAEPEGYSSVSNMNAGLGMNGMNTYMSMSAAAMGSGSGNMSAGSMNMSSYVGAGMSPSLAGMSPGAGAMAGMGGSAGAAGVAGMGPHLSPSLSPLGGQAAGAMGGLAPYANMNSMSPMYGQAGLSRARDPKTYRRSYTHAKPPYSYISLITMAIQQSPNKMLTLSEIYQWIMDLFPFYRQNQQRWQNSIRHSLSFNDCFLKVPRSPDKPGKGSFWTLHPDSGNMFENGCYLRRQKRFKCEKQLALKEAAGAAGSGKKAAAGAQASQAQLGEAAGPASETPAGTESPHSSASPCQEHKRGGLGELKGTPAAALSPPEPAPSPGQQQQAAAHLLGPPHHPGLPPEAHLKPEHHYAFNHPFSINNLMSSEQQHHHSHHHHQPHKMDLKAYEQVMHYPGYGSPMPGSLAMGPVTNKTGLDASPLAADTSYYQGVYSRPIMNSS
Sequence of Hypoxia-inducible factor 1-alpha (Homo sapiens) (Q16665 whole entry, looked up): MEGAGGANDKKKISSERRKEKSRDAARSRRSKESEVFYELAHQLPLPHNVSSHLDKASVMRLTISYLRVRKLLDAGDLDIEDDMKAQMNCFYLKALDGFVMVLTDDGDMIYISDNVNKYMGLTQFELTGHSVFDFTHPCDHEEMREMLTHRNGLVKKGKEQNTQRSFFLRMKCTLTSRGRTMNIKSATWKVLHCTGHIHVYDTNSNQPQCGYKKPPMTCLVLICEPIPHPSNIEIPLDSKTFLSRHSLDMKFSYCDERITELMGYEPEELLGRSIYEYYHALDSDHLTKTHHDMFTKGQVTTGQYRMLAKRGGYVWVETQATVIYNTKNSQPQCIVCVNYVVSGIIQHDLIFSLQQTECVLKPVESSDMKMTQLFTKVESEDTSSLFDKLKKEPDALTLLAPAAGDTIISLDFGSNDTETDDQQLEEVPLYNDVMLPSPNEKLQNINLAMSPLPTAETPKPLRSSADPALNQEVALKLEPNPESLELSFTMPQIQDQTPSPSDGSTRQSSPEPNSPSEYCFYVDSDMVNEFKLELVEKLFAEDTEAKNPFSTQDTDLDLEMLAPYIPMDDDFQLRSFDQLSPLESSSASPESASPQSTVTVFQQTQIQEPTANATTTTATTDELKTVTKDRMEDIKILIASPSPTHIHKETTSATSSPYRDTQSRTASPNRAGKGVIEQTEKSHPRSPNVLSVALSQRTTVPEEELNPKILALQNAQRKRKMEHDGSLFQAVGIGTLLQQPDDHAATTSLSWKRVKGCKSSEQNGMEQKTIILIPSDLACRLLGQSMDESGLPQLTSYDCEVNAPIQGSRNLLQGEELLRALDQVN

Take `Cn1cnc([N+](=O)[O-])c1Sc1ncnc2nc[nH]c12`: the result in assay [1], in assay [2], in [3], in assay [5], in assay [6] and in assay [7] was inactive. The outcome in [8], in assay [9], in assay [10], in assay [12], in assay [13] and in assay [14] was inactive. For the same compound, in assay [15], the result was inactive. Further, the results for the half-maximal activity concentration (AC50) in assay [4] and in assay [11] were 29 µM (active) and 63.3 µM (active), respectively.

In the case of `CCNc1ccccc1`, the result in [1], in assay [2], in assay [3], in [5], in [6] and in [7] was inactive. For the same compound, the outcome in assay [8], in assay [9], in assay [16], in assay [12], in assay [17] and in assay [13] was inactive. For the same compound, the result in assay [19], in assay [14] and in [15] was inactive. Moreover, the AC50 in assay [18] was 59.4 µM (active).

With `CC(C)c1cccc(C(C)C)c1N1C(=O)c2ccc(O)cc2C1=O`, the result in assay [1], in assay [2], in assay [5], in [6], in assay [7] and in [8] was inactive. Moreover, the compound was called inactive in [10], in assay [12] and in assay [18]. The AC50 is 66.8 µM (active) in assay [3]; 126 µM (active) in assay [9]; 69.5 µM (active) in assay [16]; 84.7 µM (active) in assay [11]; 124 µM (active) in [13]; 68.4 µM (active) in [19]. Besides, the AC50 in assay [14] was 76.9 µM (active).

Take `CNCc1ccc(NC(=O)c2c[nH]c3c2C(=O)CCC3)cc1`: the result in assay [1], in assay [2], in [3], in assay [5], in assay [6] and in assay [7] was inactive. The outcome in [8], in assay [9], in assay [10], in [12], in assay [17] and in [18] was inactive. The call in assay [13], in [19], in assay [14] and in assay [15] was inactive. The AC50 in [11] is 71.1 µM (active).

Turning to `CC(=O)c1ccc2c(c1)[C@H](NC(=O)c1ccc(F)cc1)[C@@H](O)C(C)(C)O2`, the outcome in assay [1], in assay [2], in assay [3], in assay [5], in assay [6] and in [7] was inactive. Further, the call in assay [8], in assay [9], in assay [10], in assay [11], in [12] and in [17] was inactive. Further, the result in assay [18], in assay [13], in assay [19], in [14] and in assay [15] was inactive.

In the case of `CNS(=O)(=O)c1cc(C(=O)N2CCC(CCN3C4CCC3CC(n3c(C)nc5ccccc53)C4)(c3cccc(F)c3)CC2)c(Cl)cc1F` (configuration not stated), the result in assay [1], in [2], in assay [3], in assay [5], in [6] and in assay [7] was inactive. The call in [8], in assay [9], in [12], in [17], in assay [18] and in [13] was inactive. Further, the outcome in assay [19] and in assay [14] was inactive. For the same compound, the AC50 in [16] was 3.85 µM (active); in assay [11], 8.05 µM (active).

With `O=C1CCCCCN1`, the outcome in assay [1], in [2], in [3], in [5], in assay [6] and in [7] was inactive. Besides, the call in assay [8], in [9], in assay [16], in [12], in assay [18] and in assay [13] was inactive. Moreover, the compound was called inactive in [19], in assay [14] and in assay [15].
